Values joined by “and” are separate entries in the source; they are usually repeats but may differ in a detail not shown here. Identical values can stand only once. Results filed as inconclusive are left out. A call without a number means that no potency is given here. Where a structure was tested more than once in an assay, its records may differ in their call. Active and inactive are the calls of the source. Unless noted, calls follow the shape of the dose curve; as a rule, active = well fitted curve in the direction sought with a large enough effect in the repeat runs; inconclusive = weak or mixed curves; inactive = no such curve, though single readings can be large; an effect the other way counts as inactive or inconclusive.
Columns and labels:
[1] = qHTS assay for small molecule agonists of the p53 signaling pathway (AID 651631; calls by dose curve; also: nearly all actives have a fitted effect of over 15% in size; also: potency is read from the fitted curve at half-maximal effect)
In short: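 HCT-116 p53RE-bla reporter line, 16 h compound treatment at 37 °C, then fluorescence after 2 h with B/G FRET substrate.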

[2] = qHTS assay for small molecules that induce genotoxicity in human embryonic kidney cells expressing luciferase-tagged ATAD5 (AID 651632); also: nearly all actives have a fitted effect of over 15% in size; also: potency is read from the fitted curve at half-maximal effect
In short: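 Genotoxicity read-out via ATAD5-luciferase: HEK293T cells, 16 hr compound incubation at 37C, Amplite detection.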

[3] = qHTS assay for small molecule agonists of the p53 signaling pathway - cell viability (AID 651633; calls by dose curve; also: nearly all actives have a fitted effect of over 30% in size; also: potency is read from the fitted curve at half-maximal effect)
In short: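 p53RE-bla cells, seeded at 4,000 per well and rested 5 h at 37 C/5% CO2, received compounds in DMSO for 16 h at 37 C. CellTiter-Glo was then added, and luminescence was read after 30 min at room temperature to gauge cytotoxicity.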

[4] = qHTS assay for small molecules that induce genotoxicity in human embryonic kidney cells expressing luciferase-tagged ATAD5 - cell viability (AID 651634; calls by dose curve; also: nearly all actives have a fitted effect of over 25% in size; also: potency is read from the fitted curve at half-maximal effect)
In short: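 Live-cell protease activity (CellTiter-Fluor, fluorescence) indicates viability. HEK293T cells with luciferase-tagged ATAD5; 15.5 hr compound treatment at 37C.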

[5] = qHTS assay for small molecule disruptors of the mitochondrial membrane potential - cell viability (AID 720634; calls by dose curve; also: nearly all actives have a fitted effect of over 20% in size; also: potency is read from the fitted curve at half-maximal effect)
In short: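 Human hepatoma HepG2 cells were treated for 1 hr with test chemicals, then given m-MPI dye and CellTiter-Glo. Cell viability reflects luminescence proportional to cellular ATP.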

[6] = qHTS assay for small molecule disruptors of the mitochondrial membrane potential (AID 720635); also: potency is read from the fitted curve at half-maximal effect
In short: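 HepG2 cells (2,000/well) attached overnight at 37C, then took compound for 1 hr at 37C, 5% CO2. Mito-MPS dye was added for 30 min; fluorescence was read at 490/535 nm (monomers) and 540/590 nm (aggregates).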

[7] = qHTS assay to test for compound auto fluorescence at 590 nm (red) in HepG2 cells (AID 720674)
In short: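 Rose Bengal sodium served as the red fluorophore standard. HepG2 monolayers (overnight attachment, MEM with 10% FBS) were exposed to test compounds for 1 hr at 37 C and read at Ex 540/Em 590 nm.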

[8] = qHTS assay to test for compound auto fluorescence at 535 nm (green) in HepG2 cells (AID 720675)
[9] = qHTS assay to test for compound auto fluorescence at 460 nm (blue) in HEK293 cells (AID 720678)
In short: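 Blue read-out at excitation 405 nm and emission 460 nm follows overnight compound exposure of HEK293 cells at 37C in 5% CO2. Activity is given as auto fluorescence equivalency to triamterene.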

[10] = qHTS assay to test for compound auto fluorescence at 590 nm (red) in HEK293 cells (AID 720679)
In short: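 Red channel, Ex/Em 540/590nm; signal expressed as equivalency to Rose Bengal sodium. HEK293, 2,000 cells/well, 10% dialyzed FBS; 23 nL compound pinned after 4-5 hr attachment; overnight 37C/5% CO2 before reading.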

| Structure (SMILES) | Potency [1] | Potency [2] | Potency [3] | Potency [4] | Potency [5] | Potency [6] | outcome [7] | outcome [8] | Potency [9] | outcome [10] |
| --- | --- | --- | --- | --- | --- | --- | --- | --- | --- | --- |
| O=C(O)c1nn(Cc2ccc(Cl)cc2Cl)c2ccccc12 | inactive | inactive | inactive | inactive | inactive | inactive | inactive | inactive | inactive | inactive |
| N#Cc1c(Cl)c(Cl)c(Cl)c(C#N)c1Cl | 21.3 µM (active) and 30.6 µM (active) | 424 nM (active) and 864 nM (active) | 6.73 µM (active) and 9.69 µM (active) | 30 µM (active) and 8.63 µM (active) | – | 3.37 µM (active) and 27.3 µM (active) | inactive | inactive | inactive | inactive |
| ClCc1ccccn1 | inactive | inactive | inactive | inactive | – | inactive | inactive | inactive | inactive | inactive |
| CCCCC(C#N)(Cn1cncn1)c1ccc(Cl)cc1 (stereo unspecified) | inactive | inactive | inactive | inactive | inactive | – | inactive | inactive | inactive | inactive |
| CCCCOC(=O)COC(=O)c1ccccc1C(=O)OCCCC | inactive | inactive | inactive | inactive | – | inactive | inactive | inactive | inactive | inactive |
| CCNc1nc(Cl)nc(NC(C)(C)C#N)n1 | inactive | inactive | inactive | inactive | – | inactive | inactive | inactive | inactive | inactive |
| O=C1CCCO1 | inactive | inactive | inactive | inactive | inactive | inactive | inactive | inactive | inactive | inactive |
| CCC/C=N/O | inactive | inactive | inactive | inactive | – | inactive | inactive | inactive | inactive | inactive |
| CCOS(=O)(=O)OCC | inactive | inactive | inactive | inactive | – | inactive | inactive | inactive | inactive | inactive |
| Brc1ccc(Br)cc1 | inactive | inactive | inactive | inactive | inactive | inactive | inactive | inactive | inactive | inactive |
| CC[n+]1c(-c2ccccc2)c2cc(N)ccc2c2ccc(N)cc21 | 3.35 µM (active) and 10.6 µM (active) and 2.16 µM (active) | inactive | 9.44 µM (active) and inactive | 23.7 µM (active) and 54.2 µM (active) | inactive | 2.21 µM (active) | inactive | inactive | inactive | inactive |
| Cc1ccc([N+](=O)[O-])cc1 | inactive | inactive | inactive | inactive | inactive | inactive | inactive | inactive | inactive | inactive |
| OC(c1ccc(Cl)cc1)(c1cncnc1)c1ccccc1Cl (stereo unspecified) | inactive | inactive | inactive | inactive | – | 49.4 µM (active) and 30.6 µM (active) | inactive | inactive | inactive | inactive |
| Oc1ccc(Cl)cc1Cl | inactive | inactive | inactive | inactive | inactive | 30.4 µM (active) and 27.3 µM (active) | inactive | inactive | inactive | inactive |
| ClC(Cl)(Cl)c1ccccc1 | inactive | inactive | inactive | inactive | – | inactive | inactive | inactive | inactive | inactive |
| CC1(C)C(C(=O)OC(C#N)c2cccc(Oc3ccccc3)c2)C1(C)C (stereo unspecified) | inactive | inactive | inactive | inactive | 54.4 µM (active) | 30.9 µM (active) | inactive | inactive | inactive | inactive |
| CCOP(=O)(OCC)OCC | inactive | inactive | inactive | inactive | – | inactive | inactive | inactive | inactive | inactive |
| ClC(Cl)(Cl)Br | inactive | inactive | inactive | inactive | – | inactive | inactive | inactive | inactive | inactive |
| CCCCOCC1CO1 (stereo unspecified) | inactive | inactive | inactive | inactive | – | inactive | inactive | inactive | inactive | inactive |
| NC(=O)CN1CCCC1=O | inactive | inactive | inactive | inactive | inactive | inactive | inactive | inactive | inactive | inactive |
| C[N+](C)(C)C | inactive | inactive | inactive | inactive | – | – | inactive | inactive | inactive | inactive |
| CC(C)(C#N)N=NC(C)(C)C#N | inactive | inactive | inactive | inactive | inactive | inactive | inactive | inactive | inactive | inactive |
| C[C@]12CC[C@H]3[C@@H](CCC4=CC(=O)CC[C@@H]43)[C@@H]1CC[C@@H]2O | inactive | inactive | inactive | inactive | inactive | inactive | inactive | inactive | inactive | inactive |
| Clc1cccc(C(Cl)(Cl)Cl)n1 | inactive | inactive | inactive | inactive | – | – | inactive | inactive | inactive | inactive |

| Structure (SMILES) | Potency [1] | Potency [2] | Potency [3] | Potency [4] | Potency [5] | Potency [6] | outcome [7] | outcome [8] | Potency [9] | outcome [10] |
| --- | --- | --- | --- | --- | --- | --- | --- | --- | --- | --- |
| c1ccc2c(c1)Nc1ccccc1S2 | inactive | inactive | inactive | inactive | 29.8 µM (active) | 7.5 µM (active) and 4.33 µM (active) | inactive | inactive | inactive | inactive |
| CC(C)CON=O | inactive | inactive | inactive | inactive | – | inactive | inactive | inactive | inactive | inactive |
| CCCCOCCOC(C)=O | inactive | inactive | inactive | inactive | – | 53 µM (active) | inactive | inactive | inactive | inactive |
| Nc1ccc2ccccc2c1 | inactive | inactive | inactive | inactive | inactive | inactive | inactive | inactive | inactive | inactive |
| CNC(=O)Oc1cccc2c1OC(C)(C)C2 | inactive | inactive | inactive | inactive | – | inactive | inactive | inactive | inactive | inactive |
| O=[N+]([O-])c1ccc(Cl)c([N+](=O)[O-])c1 | 55.3 µM (active) and 12.2 µM (active) | 24.7 µM (active) | 22 µM (active) and 54.5 µM (active) | 55.3 µM (active) and 68.6 µM (active) | 22 µM (active) and 21.7 µM (active) | 8.77 µM (active) and 8.63 µM (active) | inactive | inactive | inactive | inactive |
| ClCC(Cl)CCl | inactive | inactive | inactive | inactive | – | inactive | inactive | inactive | inactive | inactive |
| CC(C)(O)C#N | inactive | inactive | inactive | inactive | inactive | inactive | inactive | inactive | inactive | inactive |
| Cn1c(-c2ccccc2)cc(-c2ccccc2)[n+]1C | inactive | inactive | inactive | inactive | inactive | inactive | inactive | inactive | inactive | inactive |
| CCOP(=S)(OCC)SCSC(C)(C)C | inactive | inactive | inactive | inactive | – | – | inactive | inactive | inactive | inactive |
| CN(C)c1ccccc1 | inactive | inactive | inactive | inactive | – | inactive | inactive | inactive | inactive | inactive |
| CN(C)P(=O)(N(C)C)N(C)C | inactive | inactive | inactive | inactive | inactive | inactive | inactive | inactive | inactive | inactive |
| COC(=O)Nc1nc2ccccc2[nH]1 | 7.7 µM (active) and 13.7 µM (active) | inactive | inactive | inactive | inactive | – | inactive | inactive | inactive | inactive |
| CNC(=S)S | inactive | inactive | inactive | – | inactive | inactive | inactive | inactive | inactive | inactive |
| CCCCSP(=O)(SCCCC)SCCCC | inactive | inactive | inactive | inactive | – | – | inactive | inactive | inactive | inactive |
| c1ccc(C2CO2)cc1 (stereo unspecified) | inactive | inactive | inactive | – | inactive | inactive | inactive | inactive | inactive | inactive |
| C[C@]12CCC(=O)C=C1CC[C@@H]1[C@@H]2CC[C@@]2(C)[C@H]1CC[C@]2(C)O | 21.7 µM (active) | inactive | inactive and 54.5 µM (active) | – | inactive | inactive | inactive | inactive | inactive | inactive |
| Cc1cc(Cl)ccc1N=CN(C)C | – | inactive | inactive | inactive | inactive | inactive | inactive | inactive | inactive | inactive |
| CC(C)Nc1nc(Cl)nc(NC(C)C)n1 | inactive | inactive | inactive | – | – | inactive | inactive | inactive | inactive | inactive |
| CS(=O)(=O)NC(=O)c1cc(Oc2ccc(C(F)(F)F)cc2Cl)ccc1[N+](=O)[O-] | inactive | inactive | inactive | inactive | – | – | inactive | inactive | inactive | inactive |
| C=C(C)C#N | inactive | inactive | inactive | inactive | – | – | inactive | inactive | inactive | inactive |
| N#CCCCCC#N | inactive | inactive | inactive | – | inactive | inactive | inactive | inactive | inactive | inactive |
| S=c1[nH]c2ccccc2[nH]1 | inactive | – | inactive | inactive | – | inactive | inactive | inactive | inactive | inactive |

Reference: PubChem BioAssay (Tox21)
